# “And” between values parts separate entries of the source, which are not always exact repeats. Equal values may be shown once. Unmarked numbers belong to inactive results.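 Rule for the calls: active = log2 fold change beyond 2 SD from the library mean after excluding viability outliers; inactive = within 2 SD.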
# Molecular target: PARP1 L713F-nLuc biosensor (HCT116) (UniProt P09874)
# Assay: PARP1 L713F-nLuc/akaLuc ratio relative to DMSO control (biosensor stabilization) (fold change); higher = more PARP1 biosensor stabilization (target engagement / stabilizer), active = hit call of the paper
# Conditions: stock concentration (mM; final µM = stock mM x 1): 10; 24 h
# PARP1 L713F-nLuc biosensor (HCT116), sequence (P09874 whole entry L713F, looked up): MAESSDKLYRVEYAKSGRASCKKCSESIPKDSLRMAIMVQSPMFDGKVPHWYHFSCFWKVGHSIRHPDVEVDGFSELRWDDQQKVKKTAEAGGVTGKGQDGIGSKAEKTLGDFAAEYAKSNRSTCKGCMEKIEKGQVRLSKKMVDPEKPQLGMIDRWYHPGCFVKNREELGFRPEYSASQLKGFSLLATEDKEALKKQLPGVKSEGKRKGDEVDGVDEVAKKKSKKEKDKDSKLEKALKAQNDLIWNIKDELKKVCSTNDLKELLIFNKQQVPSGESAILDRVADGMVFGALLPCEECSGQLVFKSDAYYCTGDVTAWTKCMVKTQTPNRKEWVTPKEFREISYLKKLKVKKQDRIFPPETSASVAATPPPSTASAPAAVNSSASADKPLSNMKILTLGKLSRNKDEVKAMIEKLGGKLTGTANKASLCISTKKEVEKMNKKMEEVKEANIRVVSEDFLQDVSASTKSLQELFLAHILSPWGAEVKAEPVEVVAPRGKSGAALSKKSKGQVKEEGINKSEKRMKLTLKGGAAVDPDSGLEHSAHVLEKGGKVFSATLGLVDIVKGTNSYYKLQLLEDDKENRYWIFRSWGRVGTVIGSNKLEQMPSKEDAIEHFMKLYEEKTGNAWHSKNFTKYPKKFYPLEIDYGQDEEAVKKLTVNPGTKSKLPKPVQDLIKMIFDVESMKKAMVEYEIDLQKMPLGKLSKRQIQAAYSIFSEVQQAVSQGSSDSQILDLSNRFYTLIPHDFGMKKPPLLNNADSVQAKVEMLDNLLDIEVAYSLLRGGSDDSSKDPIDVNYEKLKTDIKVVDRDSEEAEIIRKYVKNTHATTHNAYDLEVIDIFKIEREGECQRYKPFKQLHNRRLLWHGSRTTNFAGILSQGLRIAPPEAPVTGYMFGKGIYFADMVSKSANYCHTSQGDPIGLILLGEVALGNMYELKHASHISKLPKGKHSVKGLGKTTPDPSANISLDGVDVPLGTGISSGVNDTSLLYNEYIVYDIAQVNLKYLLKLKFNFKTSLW
row,Structure (SMILES),PARP1 L713F-nLuc/akaLuc ratio
1,Cc1ncc(F)c(Nc2n[nH]c3c2CN(C(=O)N2C[C@@H](C)N(CC4CCOCC4)C[C@@H]2C)C3(C)C)n1,1.25
2,N#CCC1CCN(c2nc(Nc3ccc(N4CCC(O)CC4)cc3)c3c(=O)[nH]ncc3n2)CC1 [Gusacitinib],0.883
3,O=c1sn(-c2cccc3ccccc23)c(=O)n1Cc1ccccc1 [Tideglusib],1.22
4,O=C(NC[C@H](O)CN1CCc2ccccc2C1)c1cc(NC2COC2)ncn1,0.532 and 0.854
5,CC(C)[C@@](C)(O)[C@@H]1CN(c2nc(-c3[nH]nc4ncccc34)c(F)cc2Cl)CCN1,0.823
6,Cc1cnc(-c2ccccc2C(C)C)nc1NCc1ccc(-n2ccnn2)cc1,0.718
7,CC(C)(C)c1nc(-c2cccc(NS(=O)(=O)c3c(F)cccc3F)c2F)c(-c2ccnc(N)n2)s1,0.885
8,N#CC[C@H](C1CCCC1)n1cc(-c2ncnc3[nH]ccc23)cn1 [Ruxolitinib],0.544
9,CC(=O)N1CCC(Nc2cc(C(=O)NC[C@H](O)CN3CCc4ccccc4C3)ncn2)CC1,0.707
10,Nc1nc(Cl)nc2c1ncn2[C@H]1C[C@H](O)[C@@H](CO)O1 [Cladribine],0.383
11,CCOC(=O)CCNc1cc(N2CCc3ccccc3CC2)nc(-c2ccccn2)n1,0.586
12,COC(=O)c1cccc(NC(=O)NC2CCN(c3ccnc(Nc4ccc(F)cc4)n3)C2)c1 (configuration not stated),1.07

# From the supplement of paper PMC11624193, “Coupling cellular drug-target engagement to downstream pharmacology with CeTEAM” (Nature Communications, 2024)
